Structures can show the parent of a compound that is named as a salt.

The test system of this test is Danio rerio larvae (5 dpf). Briefly: optomotor response to red moving lines, difference vs DMSO (percentage points (treated minus DMSO)); higher = more of the behaviour than the DMSO vehicle control. To be noted: 10 µM; exposure time: 3 h pre-incubation + 3 h imaging. The procedure:
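5-dpf wild-type zebrafish larvae were imaged in 96-well plates. They were treated with 190 Tocris FDA-approved drugs at 10 µM (1 µl/ml DMSO) for 3 h before and 3 h during imaging at 28.5 °C, 48 larvae per drug. Automated image analysis gave % time moving and optomotor responses. Values are drug group mean minus DMSO vehicle mean (n=844), in percentage points, for 10 behaviours.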
`CN1C[C@H](C(=O)N[C@]2(C)O[C@@]3(O)[C@@H]4CCCN4C(=O)[C@H](Cc4ccccc4)N3C2=O)C[C@@H]2c3cccc4[nH]cc(c34)C[C@H]21` [Dihydroergotamine mesylate]: the “optomotor response to red moving lines” value is 11.5.

For the compound `CCN(C)C(=O)Oc1cccc([C@H](C)N(C)C)c1` [Rivastigmine tartrate], the “optomotor response to red moving lines” value was -8.95. In the case of `O=c1[nH]c2ccccc2n1C1CCN(CCCC(c2ccc(F)cc2)c2ccc(F)cc2)CC1` [Pimozide] it was -0.227; in that of `N[C@@H]1C[C@H]1c1ccccc1` [Tranylcypromine hydrochloride], 12.9.

Regarding `C=C1C[C@@H]2[C@H](CC[C@]3(C)C(=O)CC[C@@H]23)[C@@]2(C)C=CC(=O)C=C12` [Exemestane], the “optomotor response to red moving lines” value is 6.78.

Take `CC(C)C[C@H]1C(=O)N2CCC[C@H]2[C@]2(O)O[C@](NC(=O)[C@@H]3C=C4c5cccc6[nH]c(Br)c(c56)C[C@H]4N(C)C3)(C(C)C)C(=O)N12` [Bromocriptine mesylate]: the “optomotor response to red moving lines” value was -29. In the case of `COc1cc2c(cc1OC)C1CC(=O)C(CC(C)C)CN1CC2` (stereo unspecified) [Tetrabenazine] it was -1.77.

Take `CC(O)(CS(=O)(=O)c1ccc(F)cc1)C(=O)Nc1ccc(C#N)c(C(F)(F)F)c1` (stereo unspecified) [Bicalutamide]: the “optomotor response to red moving lines” value was -10.4. Next, `CC[C@@H](C(N)=O)N1CCCC1=O` [Levetiracetam]: 0.251.

With `COc1ccc(C(CN(C)C)C2(O)CCCCC2)cc1` (stereo unspecified) [Venlafaxine hydrochloride], the “optomotor response to red moving lines” value came out at 18.8. In the case of `C=CCN1C[C@H](C(=O)N(CCCN(C)C)C(=O)NCC)C[C@@H]2c3cccc4[nH]cc(c34)C[C@H]21` [Cabergoline] it was -3.05.

(Values after the supplement of paper PMC9023506.)
